{
  "source": "PubChem BioAssay (NCATS)",
  "note": "Results filed as inconclusive are left out. Calls of active or inactive are those of the source. Calls come from the whole dose curve; as a rule, active = well fitted cell-killing curve with a large enough effect; inconclusive = small, poorly fitted or top-dose-only effect; inactive = flat fitted curve, though single readings scatter.",
  "data": [
    {"test": "qHTS of pediatric cancer cell lines to identify multiple opportunities for drug repurposing: Primary screen for TC32 cells (AID 1347089); note: % is set by controls: 0 for no effect and ±100 for the full control effect; nearly all actives have a fitted effect of over 60% in size", "details": "TC32 Ewing sarcoma viability, CellTiter-Glo luminescence, 48 h; series mostly up to 45.8 µM; activity change, negative = cytotoxic: at the top concentration", "excerpt": "Drug repurposing or repositioning has been offered as a strategy for drug development in oncology programs. This approach has special potential for childhood cancers and other rare or orphan diseases, where the expected return on new drug development has been a disincentive to pharmaceuticals.\nIn this project we exploit the poly-pharmacology of drugs to discover new indications via phenotypic screening of a panel of 19 well-characterized cell lines derived from solid tumors seen in children and adolescents. The goal is to identify approved drugs with previously unrecognized anticancer properties that has the potential to reveal new mechanisms and biological processes involved in carcinogenesis or drug resistance. We employed a titration-based paradigm (quantitative high-throughput screening or qHTS), where all compounds were tested at multiple concentrations for their effect on cell viability. Concentration-response curves (CRCs) were derived directly from the primary screen, and both potency and efficacy values were used to identify compounds with robust bioactivity profiles. We screened the NIH Chemical Genomics Center (NCGC) Pharmaceutical Collection (NPC) and Mechanism Interrogation Plate (MIPE) small molecule collections of approved and investigational compounds against these cell lines; and measured metabolically active cells after 48 hours of compound treatment as a proxy for cell viability.\nAssay Submitter: Nathalia J. Martinez, National Center for Advancing Translational Sciences, National Institutes of Health, Rockville, MD, USA; email: natalia.martinez@nih.gov\n[1] Shen, M et al. Quantitative high-throughput phenotypic screening of pediatric cancer cell lines identifies multiple opportunities for drug repurposing. Oncotarget 2017 Dec 19;9(4):4758-4772. PMID 29435139.\nThe cells were obtained from University of North Carolina (UNC), Pediatric Preclinical Testing Program (PPT), and Coriell Institute (CI).\nqHTS cell viability assay:\nCells were assayed in growth media at a density of 500-1,000 cells/well. Five microliters of cells were dispensed into 1,536-well, white, solid-bottom, TC-treated plates (Greiner Bio One) using a multidrop dispenser and incubated at 37 degrees C, 5% CO2, under a humidified atmosphere for 5 hours. Twenty-three nanoliters of compounds and controls (neutral control DMSO or positive control bortezomib at final concentration of 2.3 uM) were subsequently transferred by Kalypsys pintool. For primary screens, the MIPE collection was tested at 11-point dilutions (final concentrations range from 0.78 nM to 46 µM) and the NPC collection at 8-point dilutions (final concentrations range from 0.59 nM to 46 µM). Compounds tested in follow-up screens were assayed at 11-point dilutions. Cells were incubated for 48 hours, followed by addition of 3 uL of CellTiter-Glo (Promega). After a 15min incubation at room temperature, samples were analyzed for luminescence intensity using a ViewLux High-throughput CCD imager equipped with clear filters.", "values": [
      {"compound": "COc1ccc2[nH]c(S(=O)Cc3ncc(C)c(OC)c3C)nc2n1", "note": "(stereo not given)", "activity change, negative = cytotoxic": "19.4% (inactive)"},
      {"compound": "O=c1cc[nH]c(=O)[nH]1", "activity change, negative = cytotoxic": "8.07% (inactive)"},
      {"compound": "Cc1ccc(C(C)C)cc2c(C)ccc1-2", "activity change, negative = cytotoxic": "2.3% (inactive)"},
      {"compound": "CCCCC(CC)COC(=O)c1ccccc1O", "note": "(stereo not given)", "activity change, negative = cytotoxic": "8.93% (inactive)"},
      {"compound": "CC(=O)CCC(=O)O", "activity change, negative = cytotoxic": "7.49% (inactive)"},
      {"compound": "CCCCc1ncc(/C=C(\\Cc2cccs2)C(=O)O)n1Cc1ccc(C(=O)O)cc1", "activity change, negative = cytotoxic": "1.97% (inactive)"},
      {"compound": "CCCCN(CCCC)CC(O)c1cc(Cl)cc2c1-c1ccc(Cl)cc1/C2=C/c1ccc(Cl)cc1", "note": "(stereo not given)", "activity change, negative = cytotoxic": "0.858% (inactive)"},
      {"compound": "CC1=C(C/C=C(\\C)CCC[C@H](C)CCC[C@H](C)CCCC(C)C)C(=O)c2ccccc2C1=O", "activity change, negative = cytotoxic": "7.06% (inactive)"},
      {"compound": "O=S(=O)(O)NC1CCCCC1", "activity change, negative = cytotoxic": "12.6% (inactive)"},
      {"compound": "Cn1c(=O)c2c(ncn2CC2OCCO2)n(C)c1=O", "activity change, negative = cytotoxic": "13.7% (inactive)"},
      {"compound": "Oc1ccc(C(O)CNCCCCCCNCC(O)c2ccc(O)c(O)c2)cc1O", "note": "(stereo not given)", "activity change, negative = cytotoxic": "12.4% (inactive)"},
      {"compound": "CCC(=O)c1ccc(O)cc1", "activity change, negative = cytotoxic": "15.2% (inactive)"},
      {"compound": "c1ccc(CN(CC2=NCCN2)c2ccccc2)cc1", "activity change, negative = cytotoxic": "3.42% (inactive)"},
      {"compound": "CCN(CC)CCCC(C)Nc1c2ccc(Cl)cc2nc2ccc(OC)cc12", "note": "(stereo not given)", "activity change, negative = cytotoxic": "-17.3% (inactive)"},
      {"compound": "CCCCCCCCCCCCCCCC(=O)NCCO", "activity change, negative = cytotoxic": "-2.2% (inactive)"},
      {"compound": "Cc1cc(CC(=O)O)n(C)c1C(=O)c1ccc(Cl)cc1", "activity change, negative = cytotoxic": "8.61% (inactive)"},
      {"compound": "CC/C=C(\\C(=O)N[C@@H]1C(=O)N2C(C(=O)OCOC(=O)C(C)(C)C)=C(COC(N)=O)CS[C@H]12)c1csc(N)n1", "Potency": "inactive"},
      {"compound": "C[C@]12CC[C@@H]3c4ccc(O)cc4CC[C@H]3[C@@H]1CC[C@@H]2OC(=O)CCC1CCCC1", "activity change, negative = cytotoxic": "8.99% (inactive)"},
      {"compound": "CCCOC(=O)c1ccccc1", "activity change, negative = cytotoxic": "15.2% (inactive)"},
      {"compound": "Nc1cc(=O)[nH]c(N)n1", "activity change, negative = cytotoxic": "8.98% (inactive)"},
      {"compound": "C[C@]12C[C@H](O)[C@H]3[C@@H](CCC4=CC(=O)CC[C@@]43C)[C@@H]1CC[C@@H]2C(=O)CO", "activity change, negative = cytotoxic": "10.4% (inactive)"},
      {"compound": "CC(O)CN(CCN(CC(C)O)CC(C)O)CC(C)O", "note": "(stereo not given)", "activity change, negative = cytotoxic": "18.1% (inactive)"},
      {"compound": "O=Cc1ccccc1C=O", "activity change, negative = cytotoxic": "5.92% (inactive)"},
      {"compound": "NC(=O)N/N=C/c1ccc([N+](=O)[O-])o1", "activity change, negative = cytotoxic": "5.75% (inactive)"},
      {"compound": "CC1(C)CO[C@@H](CC(=O)O)CN1", "activity change, negative = cytotoxic": "9.52% (inactive)"},
      {"compound": "CCN(CC)CCOC(=O)C1(C2CCCCC2)CCCCC1", "activity change, negative = cytotoxic": "8.77% (inactive)"},
      {"compound": "O=C(O)COc1nn(Cc2ccccc2)c2ccccc12", "activity change, negative = cytotoxic": "8.57% (inactive)"},
      {"compound": "O=C(O)c1ccccc1-c1ccc(C(F)(F)F)cc1", "activity change, negative = cytotoxic": "13.4% (inactive)"},
      {"compound": "CC1(C)Oc2ccc(C#N)cc2[C@@H](N2CCCC2=O)[C@@H]1O", "activity change, negative = cytotoxic": "7.53% (inactive)"},
      {"compound": "NC(=O)c1ncn([C@@H]2O[C@H](CO)[C@@H](O)[C@H]2O)c1N", "activity change, negative = cytotoxic": "11% (inactive)"},
      {"compound": "O=C(CCCN1CCN(c2ccccn2)CC1)c1ccc(F)cc1", "activity change, negative = cytotoxic": "-11.5% (inactive)"},
      {"compound": "CN1CCN(C2Cc3ccccc3Sc3ccc(Cl)cc32)CC1", "note": "(stereo not given)", "activity change, negative = cytotoxic": "-19.5% (inactive)"},
      {"compound": "CN1CCCCC1CCN1c2ccccc2Sc2ccc(S(C)=O)cc21", "note": "(stereo not given)", "activity change, negative = cytotoxic": "3.99% (inactive)"},
      {"compound": "O=C1c2c(O)cccc2Cc2cccc(O)c21", "activity change, negative = cytotoxic": "2.1% (inactive)"},
      {"compound": "NC(=O)NNc1ccccc1", "activity change, negative = cytotoxic": "-0.292% (inactive)"},
      {"compound": "CC1CC(OC(=O)C(O)c2ccccc2)CC(C)(C)N1C", "note": "(stereo not given)", "activity change, negative = cytotoxic": "3.68% (inactive)"},
      {"compound": "NC(N)=NCCC[C@H](N)C(=O)O", "activity change, negative = cytotoxic": "3.73% [at 4.81 µM] (inactive)"},
      {"compound": "CC(=O)Oc1c(C)c(C)c2c(c1C)CC[C@@](C)(CCC[C@H](C)CCC[C@H](C)CCCC(C)C)O2", "activity change, negative = cytotoxic": "2.44% (inactive)"},
      {"compound": "NC(=O)NC(=O)Cc1ccccc1", "activity change, negative = cytotoxic": "5.16% (inactive)"},
      {"compound": "O=C1O[C@H]([C@@H](O)CO)C(O)=C1O", "activity change, negative = cytotoxic": "3.55% (inactive)"}
    ]}
  ]
}
